Pf growth 48h: Primary qHTS for delayed death inhibitors of the malarial parasite plastid, 48 hour incubation. P. falciparum luciferase growth in erythrocytes, 48 h. AID 504832, 2011. 310,000 tested, 5.9% active. Potency, µM (doses to about 28.7 µM), for the others: at the highest dose activity change, negative = inhibition, actives largely listed as inhibitors; note: potency is the fitted concentration of half-maximal effect; % is set by controls: 0 for no effect and ±100 for the full control effect
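First compound was added to culture medium, then infected red cells at 0.1% parasitemia and 2% hematocrit (final). After incubation at 37 C under 5% CO2, luciferase detection reagent was dispensed and light output recorded.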
NS1 inh: qHTS Assay for Inhibitors of Influenza NS1 Protein Function | Potency, µM (highest dose often 46.1 µM), without a hit: at the top dose activity, positive = more growth | 270,000 tested, 0.4% active; calls by dose curve; note: potency is the fitted concentration of half-maximal effect; actives are rising curves; nearly all actives have a fitted effect of over 50% in size
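S. cerevisiae expressing influenza A NS1, grown in glucose, washed, then diluted 1:100 into pH 6.0 -URA galactose medium with 23 nl compound. Growth recovery read as OD600; NS1-free strain serves as control.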
Cycloheximide cs: Cycloheximide Counterscreen for Small Molecule Inhibitors of Shiga Toxin; cell reporter, cycloheximide protein synthesis inhibition counterscreen; max response, %; 300,000 tested, 12% active; AID 2314, 2010; in the data active = max response mostly above about 13%, no sharp cut-off; inactive = mostly below about 14%; note: read at 38.3 µM for the half of the compounds with a filed dose; 0% is about no effect
Giardia FBPA inh: qHTS Assay for Inhibitors of Fructose-1,6-bisphosphate Aldolase from Giardia Lamblia; Potency, µM (highest dose often 59.6 µM), for the others: at the highest dose activity, negative = inhibition, usual class: inhibitors; 290,000 tested, 0.71% active; A8B2U2; purified Giardia FBPA; note: potency is the fitted concentration of half-maximal effect; % is set by controls: 0 for no effect and ±100 for the full control effect; nearly all actives have a fitted effect of over 55% in size
Target sequence (A8B2U2 whole entry, looked up): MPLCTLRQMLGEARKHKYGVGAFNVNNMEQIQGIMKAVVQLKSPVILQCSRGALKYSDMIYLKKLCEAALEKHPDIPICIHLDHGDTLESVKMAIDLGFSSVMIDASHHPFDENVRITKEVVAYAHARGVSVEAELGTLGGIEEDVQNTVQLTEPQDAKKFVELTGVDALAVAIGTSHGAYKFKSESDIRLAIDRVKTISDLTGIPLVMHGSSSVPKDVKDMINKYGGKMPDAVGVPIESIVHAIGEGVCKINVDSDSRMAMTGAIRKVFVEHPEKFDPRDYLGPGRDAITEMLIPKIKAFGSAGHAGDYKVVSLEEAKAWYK
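Giardia FBPA (40 nM reagent) was preincubated 10 min at RT with compound (up to 57.5 uM final), then substrate plus GAPDH/TPI/NAD/arsenate coupling system with diaphorase/resazurin was added; resorufin fluorescence (525/598 nm) was read after 20 min.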
Shiga toxin inh: A qHTS for Small Molecule Inhibitors of Shiga Toxin. Vero cells, Shiga toxin protein synthesis inhibition reporter. inhibition, % at 38.7 µM. 290,000 tested, 9.2% active. AID 2315, 2010; in the data active = inhibition mostly above about 28%, no sharp cut-off; inactive = mostly below about 43%; note: 0% is about no effect
Pf growth 96h: Primary qHTS for delayed death inhibitors of the malarial parasite plastid, 96 hour incubation; 320,000 tested, 6.9% active; Potency, µM (titrated, usually from 28.7 µM), without a hit: at the highest dose activity change, negative = inhibition, actives largely listed as inhibitors; P. falciparum luciferase reporter growth, 96 h; AID 504834, 2011; note: potency is the fitted concentration of half-maximal effect; % is set by controls: 0 for no effect and ±100 for the full control effect
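Delayed-death screen, second-generation endpoint: infected erythrocytes, 2% hematocrit, 0.05% parasitemia final; 96 hours at 37 C, 5% CO2; luciferase detection reagent; luminescence decrease equals reduced growth.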
* hit, by the source's call; i = inactive; ? = inconclusive; . = not tested or not shown; + = active, no number; [ ] = dose if it differs, or a comment. A selection: hits, their analogues and other compounds. The true share with any hit is near 21%. Unless noted, calls come from the whole dose curve; as a rule, active = well fitted curve in the direction sought with a large enough effect; inconclusive = small, poorly fitted or top-dose-only effect, or another doubt; inactive = no such curve, though single readings can be large; an effect the other way counts as inactive or inconclusive.

SMILES | Pf growth 48h | NS1 inh | Cycloheximide cs | Giardia FBPA inh | Shiga toxin inh | Pf growth 96h
Cn1c2ccccc2c(=O)c2ccc(-c3ccc4c(c3)OCO4)cc21 | 55.6% | -3.9% | 30.9* | -6.3% | 45.6* | 9.28µM*
O=C(c1cccc(C(F)(F)F)c1)C1CCCN(C(=O)CN2CCCC2=O)C1 (configuration not stated) | 28.3% | -2.1% | 17.3* | 2.2% | 50.3 | 14.4%
CC(C)(C)n1nnnc1C(c1cccnc1)N(Cc1ccccc1)Cc1ccco1 (configuration not stated) | 2.94µM* | 3.4% | -4.0 | 4.1% | -10.6 | 1.85µM*
CCN(CC)S(=O)(=O)c1ccc(/C=C/C(=O)Nc2ccc(N3CCOCC3)cc2)cc1 | 10.4µM* | 5.3% | -0.9 | -0.3% | 15.9 | 1.85µM*
O=C(O)C1(S(=O)(=O)c2ccc(Cl)cc2)CCC1 | 30.4% | -9.5% | -4.6 | 9.6% | -15.2 | 49.7%
COc1ccc(CN2CCc3cc(OC)c(OC)cc3C2)cc1O | 40.4% | 0.7% | -3.1 | ? | -9.1 | 43.7%
COc1ccc(N(CC(=O)Nc2ccccc2C(=O)N2CCCC2)S(C)(=O)=O)cc1 | 11.1% | 8.2% | -3.1 | 2.6% | -4.0 | 30.4%
NC(=O)c1nsc(C(=O)N(c2ccc(Cl)cc2)C(C(=O)NCC2CCCO2)c2cccs2)c1N (configuration not stated) | ? | -1.9% | -1.0 | -2.9% | 20.7 | 5.4%
O=C(CSc1nnc(Cc2ccccc2)n1C1CCCCC1)N1CCOCC1 | 31.6% | -6.5% | 16.2* | 0.9% | -25.1 | ?
O=C(NCCC1CCCCN1S(=O)(=O)c1ccc(F)cc1)C(=O)NCCN1CCOCC1 (configuration not stated) | 17.0% | . | . | . | . | ?
O=C(Cc1ccccc1Cl)Nc1nc2ccccc2[nH]1 | 80.3% | 1.2% | 31.0* | 0.7% | 30.7* | ?
CCN(CC)CC(=O)N1CCCC(N2CCN(c3cccc(C(F)(F)F)c3)CC2)C1 (configuration not stated) | 2.1% | 7.2% | 6.3 | -0.9% | 8.9 | 9.28µM*
S=C(Nc1cccnc1)NC1CC2CCC1C2 (configuration not stated) | ? | 12.8% | 0.5 | . | 10.6 | ?
CSc1ccc(C(=O)C2CCCN(C(=O)CCCn3cncn3)C2)cc1 (configuration not stated) | -1.4% | ? | 10.9* | -2.6% | 38.2 | ?
COc1cc(/C=C/c2ccc3cccc(O)c3n2)cc(OC)c1OC | ? | 0.1% | 33.3* | 9.1% | 62.6* | -9.2%
N#CCC(=O)Nc1ccc(C(=O)NNC(=O)c2ccccc2-n2cccc2)cc1 | -16.8% | . | . | . | . | -9.1%
N/C(=N\OC(=O)COc1ccc(Cl)cc1Br)c1cccnc1 | 322.3% | . | 31.0* | -3.8% | 112.7* | ?
CCCc1nnc(SCC(=O)Nc2ccccc2Cl)n1CC1CCCO1 (configuration not stated) | 1.2% | 1.9% | -4.4 | 3.7% | -4.3 | 3.7%
Cn1cc(CNC(=O)c2sc3cccc(Cl)c3c2Cl)cn1 | 5.0% | -8.3% | -2.7 | -3.3% | -0.9 | -21.2%
CC(=O)c1c(C)[nH]c(C(=O)Nc2cccc(S(=O)(=O)N3CCOCC3)c2)c1C | -7.7% | 0.8% | 5.9 | 0.0% | 0.4 | -3.5%
COC(=O)C1=C(c2ccccc2OCc2ccccc2)C[C@@H]2CC[C@H]1N2C(=O)NCc1ccc(N(C)C)cc1 | 6.57µM* | . | . | . | . | ?
CCN(CC(=O)NCc1cccs1)C(=O)c1cccc(S(=O)(=O)NC)c1 | ? | . | . | . | . | 7.3%
O=CC(=O)c1ccccc1 | 36.8% | . | . | . | . | 60.1%
C/C(=N\O)c1ncc(C(F)(F)F)cc1Cl | 11.3% | 0.9% | 1.2 | 1.5% | 1.6 | 21.6%
OCc1c[nH]c(=S)n1CCOc1cccc(C(F)(F)F)c1 | -6.6% | 2.6% | -2.6 | -8.0% | -6.9 | 5.5%
SMILES | Pf growth 48h | NS1 inh | Cycloheximide cs | Giardia FBPA inh | Shiga toxin inh | Pf growth 96h
CC(C)Oc1ccc(S(=O)(=O)N2CCOCC2)cc1NC(=O)Cc1cccs1 | 13.1µM* | . | . | . | . | ?
COc1ccc(CNCCc2ccccc2F)c(OC)c1C | 10.4µM* | 11.3% | -1.9 | ? | -1.8 | -6.4%
COc1ccc(NC(=O)CN(C)C(=O)c2ccc(-c3ccccc3Cl)o2)cc1 | 0.37µM* | . | . | . | . | 0.329µM*
COc1ccc(NC2=C(c3ccc(OC)cc3)C(=O)c3ccccc32)cc1 | 0.657µM* | 24.3% | -1.8 | 3.1% | -4.0 | ?
COc1ccccc1NC(=O)CCc1nc(-c2ccccc2F)no1 | 22.2% | -6.5% | 15.8* | -2.0% | 40.0 | -0.9%
CCOC1OC2C(CO)OC(n3cnc4c(N)ncnc43)C2O1 (configuration not stated) | -0.2% | 4.0% | -2.2 | 1.4% | -5.7 | 4.65µM*
Clc1ccc2oc(-c3ccccc3)cc(=NCCCN3CCOCC3)c2c1 | 4.65µM* | . | 24.8* | 3.6% | 92.6* | ?
CC1CCCC(C)N1C(=O)c1cc(-c2ccco2)on1 (configuration not stated) | 13.7% | -10.3% | 7.7 | -4.2% | 47.5* | 56.5%
COc1ccc(C2=C(N)c3ccccc3C2=O)cc1 | -4.8% | -5.8% | 42.3* | -4.1% | 102.3 | 10.4µM*
COc1ccc(C2N(c3cc(C)on3)C(=O)C3CCCN32)cc1 (configuration not stated) | -32.3%[1.15 µM] | 5.7% | -6.4 | -6.4% | -8.8 | 3.29µM*
Cc1ccc2nc(-c3ccc(NC(=O)COC(=O)c4ccc(=O)[nH]c4)cc3)sc2c1 | 323.0% | 68.7% | 65.2* | -5.7% | 61.3* | 15.8%
COc1ccc(C(=O)Nc2nnc(C3=COCCO3)o2)cc1OC | 114.1% | 4.8% | -0.5 | . | 2.1 | ?
COc1cc(/C=N/NC(=O)C(=O)NCc2ccco2)cc(Br)c1O | -16.0% | 5.2% | -2.5 | -10.7% | -10.4 | -0.2%
Cc1ccc(N2C(=O)C(Cl)=C(N3CCCCCC3)C2=O)c(C)c1 | 1.6%[0.00184 µM] | -7.9% | -1.7 | 8.1% | -6.6 | -23.2%
COC1=C(OC)C(=O)C(C/C=C(\C)CC/C=C(\C)CC/C=C(\C)CC/C=C(\C)CC/C=C(\C)CC/C=C(\C)CC/C=C(\C)CC/C=C(\C)CC/C=C(\C)CCC=C(C)C)=C(C)C1=O | -6.4% | . | -4.7 | 4.7% | -5.1 | -1.5%
O=C(Cc1cn(Cc2cccc(Cl)c2)c2ccccc12)N1CCCC1 | 0.2% | -19.7% | -1.6 | 2.0% | -5.3 | ?
COc1ccc(C)cc1S(=O)(=O)N1CC(C)OC(C)C1 (configuration not stated) | 34.0% | 2.8% | 37.9* | 16.0% | 62.6 | 11.7µM*
COc1ccccc1-n1c2nc3ccccc3nc2c2c(=O)n(-c3cc(C)cc(C)c3)cnc21 | 13.1µM* | ? | 4.4 | -15.6% | -8.9 | ?
CCOc1ccccc1N1C(=O)CC(=O)NC1=O | 23.0% | 6.9% | -3.1 | -5.6% | -9.1 | 23.8%
Cc1cc(C)c2c(N)c(C(=O)N3CCN(c4ncccn4)CC3)sc2n1 | -18.4% | -2.9% | 30.7* | -4.3% | 52.6 | -6.4%
O=C(N/N=C(\c1ccccc1)c1cccnc1)c1cc(O)ccc1O | 5.3% | 0.9% | -2.4 | -24.8% | -11.8 | 16.4%
CCn1c(SCC(=O)N2CCN(c3ccccc3)CC2)nnc1-c1c[nH]c2ccccc12 | ? | 4.5% | -1.0 | -1.3% | -2.7 | ?

From PubChem BioAssay
